Experimental findings from ChEMBL document CHEMBL3988442, “University of Dundee, Small-Polar-MMV Screening Library” (2021) are described below.

What all share (parameters): scale not given: direction of the effect not stated beside the values
Assay [1] deals with Protein translocase subunit SecA (Escherichia coli (strain K12)) (UniProt P10408). In words: Assay to Identify E. coli SecA ATPase Inhibitors. Type of assay: functional. Particulars: 30 µM.
The target of assay [2] is T1, Ubiquitin-activating enzyme e1, putative (Leishmania donovani (strain BPK282A1)) (UniProt E9BSI1).
T1 sequence (whole entry): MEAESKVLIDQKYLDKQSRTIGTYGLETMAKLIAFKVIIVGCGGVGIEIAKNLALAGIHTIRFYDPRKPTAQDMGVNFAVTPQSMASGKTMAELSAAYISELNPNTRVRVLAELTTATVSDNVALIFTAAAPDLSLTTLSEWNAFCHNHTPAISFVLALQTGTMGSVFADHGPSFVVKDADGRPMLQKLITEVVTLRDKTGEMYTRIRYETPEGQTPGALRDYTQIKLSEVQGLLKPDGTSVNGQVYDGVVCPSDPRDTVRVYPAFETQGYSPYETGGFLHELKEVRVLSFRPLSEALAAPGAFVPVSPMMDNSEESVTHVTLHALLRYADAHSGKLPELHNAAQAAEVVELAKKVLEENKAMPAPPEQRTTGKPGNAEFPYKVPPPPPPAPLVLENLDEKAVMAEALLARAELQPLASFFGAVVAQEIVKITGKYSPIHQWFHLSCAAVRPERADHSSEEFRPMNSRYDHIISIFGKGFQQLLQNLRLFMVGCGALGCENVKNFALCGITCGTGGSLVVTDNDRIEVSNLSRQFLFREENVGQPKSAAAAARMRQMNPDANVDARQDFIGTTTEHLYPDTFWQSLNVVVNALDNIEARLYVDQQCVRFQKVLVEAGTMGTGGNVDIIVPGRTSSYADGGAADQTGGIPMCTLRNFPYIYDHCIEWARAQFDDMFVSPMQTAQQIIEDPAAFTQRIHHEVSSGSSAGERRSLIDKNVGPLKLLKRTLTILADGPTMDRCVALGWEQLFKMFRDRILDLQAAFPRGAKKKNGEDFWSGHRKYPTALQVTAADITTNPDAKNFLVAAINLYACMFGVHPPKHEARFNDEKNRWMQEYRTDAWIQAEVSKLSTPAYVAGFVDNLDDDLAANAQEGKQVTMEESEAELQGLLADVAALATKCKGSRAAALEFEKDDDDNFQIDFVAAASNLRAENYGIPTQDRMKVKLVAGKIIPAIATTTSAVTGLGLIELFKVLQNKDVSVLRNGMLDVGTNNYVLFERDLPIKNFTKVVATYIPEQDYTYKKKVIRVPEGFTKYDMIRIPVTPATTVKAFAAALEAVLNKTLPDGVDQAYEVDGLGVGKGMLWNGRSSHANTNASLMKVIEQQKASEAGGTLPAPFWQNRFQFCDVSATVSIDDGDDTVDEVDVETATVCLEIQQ
The assay is described as follows: Leishmania donovani Ubiquitin Activating Enzyme (LdE1). Type of assay: functional. Conditions: 30 µM.

The target of assay [3] is Sialic acid-binding Ig-like lectin 9 (Homo sapiens) (UniProt Q9Y336). The assay is described as follows: Hs-Siglec9 ALPHAscreen SOP 20170721. Conditions: 10 µM.
Assay [4] concerns Trypanosoma cruzi. The assay is described as follows: Trypanosoma cruzi phosphomannomutase and mannose-1-phosphate guanylyltransferase assay. The assay is classed as functional. Conditions: 10 µM.
Assay [5] concerns the target T2, Arginase-2, mitochondrial (Homo sapiens) (UniProt P78540).
T2 sequence (whole entry): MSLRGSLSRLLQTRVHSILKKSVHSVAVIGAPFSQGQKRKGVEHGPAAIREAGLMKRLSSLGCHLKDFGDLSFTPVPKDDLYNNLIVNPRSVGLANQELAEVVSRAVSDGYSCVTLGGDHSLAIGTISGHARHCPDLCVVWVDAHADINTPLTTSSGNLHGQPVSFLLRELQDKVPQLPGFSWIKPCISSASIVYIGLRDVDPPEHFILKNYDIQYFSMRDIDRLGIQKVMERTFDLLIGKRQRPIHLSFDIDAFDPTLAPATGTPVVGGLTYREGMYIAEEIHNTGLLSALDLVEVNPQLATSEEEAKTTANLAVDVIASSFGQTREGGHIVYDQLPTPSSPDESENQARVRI
In words: in vitro enzyme assay to detect the production of urea directly proportional to the activity of Arginase II. Further: in the data most compounds retested in dose-response had high values. The assay is classed as functional. Conditions: 33.3 µM.

In assay [6] the target is T3, Proteasome subunit beta (Trypanosoma cruzi) (UniProt O96673).
T3 sequence (whole entry): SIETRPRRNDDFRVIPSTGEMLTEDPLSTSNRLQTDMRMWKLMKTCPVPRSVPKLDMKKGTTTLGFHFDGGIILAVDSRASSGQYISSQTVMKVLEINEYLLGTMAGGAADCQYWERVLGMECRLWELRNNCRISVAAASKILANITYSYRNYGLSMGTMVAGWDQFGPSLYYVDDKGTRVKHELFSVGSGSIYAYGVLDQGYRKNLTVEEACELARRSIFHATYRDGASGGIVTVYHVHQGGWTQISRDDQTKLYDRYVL
The assay is described as follows: Trypanosoma cruzi proteasome chymotrypsin-like activity (TcProtChymo) assay. Further: in the data most compounds retested in dose-response had high values. Type of assay: functional. Conditions: 9.37 µM.

Assay [7] is filed under the species Homo sapiens. In words: To identify inhibition of the IFN signalling (Jak-Stat) pathway via expression of an eGFP reporter gene under the control of an IFN-stimulated response element (ISRE) containing MxA promoter. Type of assay: functional. Particulars: 30 µM. (In general: A reporter such as luciferase makes a cellular process visible.)
The target of assay [8] is T4, Tyrosyl-tRNA synthetase, putative (Trypanosoma cruzi (strain CL Brener)) (UniProt Q4DSP6).
T4 sequence (whole entry): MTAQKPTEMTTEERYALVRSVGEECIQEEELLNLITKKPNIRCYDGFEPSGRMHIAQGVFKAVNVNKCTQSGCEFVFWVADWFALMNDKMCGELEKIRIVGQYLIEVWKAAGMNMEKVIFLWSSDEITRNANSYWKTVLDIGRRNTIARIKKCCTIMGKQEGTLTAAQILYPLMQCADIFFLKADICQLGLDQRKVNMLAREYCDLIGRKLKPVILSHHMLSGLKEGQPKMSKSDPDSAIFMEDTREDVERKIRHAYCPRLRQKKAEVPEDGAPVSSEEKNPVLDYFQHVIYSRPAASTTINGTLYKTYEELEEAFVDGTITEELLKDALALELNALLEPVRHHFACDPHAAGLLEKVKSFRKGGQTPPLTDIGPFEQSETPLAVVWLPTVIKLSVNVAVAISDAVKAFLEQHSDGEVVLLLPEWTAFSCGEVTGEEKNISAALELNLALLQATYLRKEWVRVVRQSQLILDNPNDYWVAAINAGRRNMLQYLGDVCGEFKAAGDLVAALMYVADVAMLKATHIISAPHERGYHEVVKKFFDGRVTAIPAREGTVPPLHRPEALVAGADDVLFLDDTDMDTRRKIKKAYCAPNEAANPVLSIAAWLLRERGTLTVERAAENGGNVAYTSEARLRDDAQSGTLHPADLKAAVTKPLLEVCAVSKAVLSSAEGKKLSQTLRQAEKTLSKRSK
In words: Trypanosoma cruzi tyrosyl tRNA synthetase (TcYRS) _High Tyrosine SOP. Further: in the data most compounds retested in dose-response had high values. The assay is classed as functional. Conditions: 30 µM.

For assay [9], the target named is T4, Tyrosyl-tRNA synthetase, putative (Trypanosoma cruzi (strain CL Brener)). In words: Trypanosoma cruzi tyrosyl tRNA synthetase (TcYRS) SOP. Type of assay: functional. Conditions: 30 µM.
Assay [10] deals with Chromo domain-containing protein 1 (Saccharomyces cerevisiae (strain ATCC 204508 / S288c) (Baker's yeast)) (UniProt P32657). The assay is described as follows: ScCHD-1 Enzyme Inhibition Assay. Further: in the data most compounds retested in dose-response had high values. The assay is classed as functional. Particulars: 30 µM.

For part of these data: Entries with a potency or affinity are not part of this list.

Sequence of Chromo domain-containing protein 1 (Saccharomyces cerevisiae (strain ATCC 204508 / S288c) (Baker's yeast)) (P32657 whole entry, the tested form may be a part): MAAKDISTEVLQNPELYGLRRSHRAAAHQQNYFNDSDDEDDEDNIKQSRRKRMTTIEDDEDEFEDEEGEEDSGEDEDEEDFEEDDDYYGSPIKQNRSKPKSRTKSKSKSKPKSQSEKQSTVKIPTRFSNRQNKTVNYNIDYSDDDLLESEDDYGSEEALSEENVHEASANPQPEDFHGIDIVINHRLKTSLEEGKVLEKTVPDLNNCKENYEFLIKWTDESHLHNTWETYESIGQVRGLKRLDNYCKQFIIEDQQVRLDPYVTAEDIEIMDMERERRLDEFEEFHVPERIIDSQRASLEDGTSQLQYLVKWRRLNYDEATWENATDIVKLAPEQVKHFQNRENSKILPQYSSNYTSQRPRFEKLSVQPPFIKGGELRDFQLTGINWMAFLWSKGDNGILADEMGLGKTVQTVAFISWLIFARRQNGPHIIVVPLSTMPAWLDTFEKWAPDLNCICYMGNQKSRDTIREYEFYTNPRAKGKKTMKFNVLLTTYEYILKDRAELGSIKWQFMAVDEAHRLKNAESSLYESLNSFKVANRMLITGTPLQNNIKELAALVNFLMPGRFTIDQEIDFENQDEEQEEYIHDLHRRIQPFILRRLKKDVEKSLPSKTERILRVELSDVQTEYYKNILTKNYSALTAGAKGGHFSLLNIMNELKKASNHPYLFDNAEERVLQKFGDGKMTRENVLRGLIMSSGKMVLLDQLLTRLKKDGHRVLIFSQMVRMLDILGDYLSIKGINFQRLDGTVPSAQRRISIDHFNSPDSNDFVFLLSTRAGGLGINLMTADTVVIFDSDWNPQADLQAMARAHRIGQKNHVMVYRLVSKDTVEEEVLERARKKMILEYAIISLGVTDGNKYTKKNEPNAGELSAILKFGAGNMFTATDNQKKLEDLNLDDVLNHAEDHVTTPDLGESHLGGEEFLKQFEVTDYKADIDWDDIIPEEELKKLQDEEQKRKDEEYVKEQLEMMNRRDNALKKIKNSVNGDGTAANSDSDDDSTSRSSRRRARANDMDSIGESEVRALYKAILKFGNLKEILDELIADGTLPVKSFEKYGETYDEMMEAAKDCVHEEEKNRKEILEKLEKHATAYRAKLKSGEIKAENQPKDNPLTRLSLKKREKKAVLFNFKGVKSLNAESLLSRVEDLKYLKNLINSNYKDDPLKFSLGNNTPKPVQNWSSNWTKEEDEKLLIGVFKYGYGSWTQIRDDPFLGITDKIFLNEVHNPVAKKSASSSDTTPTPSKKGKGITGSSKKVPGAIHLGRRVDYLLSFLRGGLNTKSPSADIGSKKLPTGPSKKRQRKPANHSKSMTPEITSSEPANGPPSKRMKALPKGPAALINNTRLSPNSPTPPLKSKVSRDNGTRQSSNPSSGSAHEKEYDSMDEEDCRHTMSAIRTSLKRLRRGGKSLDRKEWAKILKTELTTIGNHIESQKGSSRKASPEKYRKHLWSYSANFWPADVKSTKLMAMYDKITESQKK
Sequence of Sialic acid-binding Ig-like lectin 9 (Homo sapiens) (Q9Y336 whole entry): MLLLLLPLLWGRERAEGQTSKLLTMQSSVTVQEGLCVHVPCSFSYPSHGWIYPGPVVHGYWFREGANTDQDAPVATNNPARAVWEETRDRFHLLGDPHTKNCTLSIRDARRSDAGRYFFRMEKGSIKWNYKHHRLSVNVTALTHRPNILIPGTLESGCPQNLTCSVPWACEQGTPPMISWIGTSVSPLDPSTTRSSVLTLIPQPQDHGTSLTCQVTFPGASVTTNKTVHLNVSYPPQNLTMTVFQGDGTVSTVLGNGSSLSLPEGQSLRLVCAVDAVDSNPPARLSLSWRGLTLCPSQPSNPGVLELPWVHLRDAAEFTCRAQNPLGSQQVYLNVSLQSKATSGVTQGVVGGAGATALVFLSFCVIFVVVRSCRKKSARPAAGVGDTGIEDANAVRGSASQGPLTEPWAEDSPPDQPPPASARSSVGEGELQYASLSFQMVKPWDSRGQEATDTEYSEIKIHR
Sequence of Protein translocase subunit SecA (Escherichia coli (strain K12)) (P10408 whole entry): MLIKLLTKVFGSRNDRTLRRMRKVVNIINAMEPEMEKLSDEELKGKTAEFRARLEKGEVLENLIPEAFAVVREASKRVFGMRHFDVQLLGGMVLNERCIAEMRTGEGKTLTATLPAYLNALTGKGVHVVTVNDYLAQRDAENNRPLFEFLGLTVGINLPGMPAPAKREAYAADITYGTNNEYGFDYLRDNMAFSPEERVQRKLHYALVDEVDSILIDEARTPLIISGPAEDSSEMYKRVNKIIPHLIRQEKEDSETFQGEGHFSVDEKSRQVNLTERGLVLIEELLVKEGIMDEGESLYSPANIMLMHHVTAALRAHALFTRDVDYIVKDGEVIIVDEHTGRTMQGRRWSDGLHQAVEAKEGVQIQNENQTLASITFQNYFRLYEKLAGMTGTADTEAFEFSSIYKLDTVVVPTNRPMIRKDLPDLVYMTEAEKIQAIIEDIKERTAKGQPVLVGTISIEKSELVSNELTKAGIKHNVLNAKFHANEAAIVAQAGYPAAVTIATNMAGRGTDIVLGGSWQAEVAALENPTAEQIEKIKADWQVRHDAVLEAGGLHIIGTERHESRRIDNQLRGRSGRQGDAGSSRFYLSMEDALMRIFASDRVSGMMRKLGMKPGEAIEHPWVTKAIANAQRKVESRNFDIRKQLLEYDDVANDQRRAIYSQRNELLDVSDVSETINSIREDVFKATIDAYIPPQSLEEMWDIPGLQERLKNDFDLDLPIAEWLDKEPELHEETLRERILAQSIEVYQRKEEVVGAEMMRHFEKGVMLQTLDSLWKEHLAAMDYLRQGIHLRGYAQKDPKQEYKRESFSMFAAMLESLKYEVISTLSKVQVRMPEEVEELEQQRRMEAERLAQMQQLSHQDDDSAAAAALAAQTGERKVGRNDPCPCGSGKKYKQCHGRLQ

With `CNc1cncc(C2CCCN2C(=O)c2ccc3oc(C)cc3c2)n1` (stereo not given), the Percent Effect in assay [1] was -2.25%; in assay [2], 12%; in assay [3], -1.38%; in [4], 3.35%; in assay [5], -1.33%; in assay [6], 16.6%. For the same molecule, the Percent Effect was -2.62% in assay [7], 3.17% in assay [8], 7.5% in [9] and -26.1% in [10].
In the case of `O=C(NCc1cc[nH]n1)NCC(O)COc1cccc(F)c1` (stereo not given), the Percent Effect in assay [1] was -1.6%; in [2], 10.7%; in assay [3] it was -6.96%; in assay [4], -7.03%; in assay [5], -7.98%; in assay [6] it was 8.74%. For the same molecule, the Percent Effect in assay [7] is 12.9%; in assay [8] it was -2.63%; in assay [9] it was 0%; in assay [10], -6.87%.
For the molecule `CC1COCCN1C(=O)c1cccc(OCc2cscn2)c1` (stereo not given), the Percent Effect in assay [1] was -2.94%; in assay [2] it was 10.3%; in assay [3], -10.6%; in [4] it was 7.98%; in [5] it was -4.1%; in [6], 9.3%. The Percent Effect in assay [7] was -21.1%; in [8] it was 5.26%; in [9], 20.5%; in assay [10], -2.42%.
Consider `Cn1cc(-c2nc(CN3CCc4c(ncn4C4CC4)C3)cs2)cn1`, for which the Percent Effect in assay [1] was 0.667%; in assay [2], -2.6%; in [3] it was 12.4%; in assay [4] it was 3.54%; in assay [5], -0.615%; in assay [6], 3.33%. Moreover, the Percent Effect in assay [7] was 8.83%; in assay [8], 0.98%; in assay [9], 4.71%; in assay [10], -7.98%.
Consider `O=C(NCCOc1ccc2c(c1)OCO2)N1CCC1`, for which the Percent Effect in assay [1] was -4.13%; in assay [2], 20.8%; in assay [3] it was 6.65%; in [4], -3.36%; in assay [5] it was 5.94%; in [6], 19.1%. Moreover, the Percent Effect was -11.1% in assay [7], 4.9% in assay [8], 16.5% in [9] and -4.94% in [10].
Consider `CCn1cc(NC(=O)NCc2ccc(CN3CCOCC3)cc2)cn1`, for which the Percent Effect in assay [1] was 0.918%; in assay [2], 13%; in assay [3], 16%; in assay [4] it was -7.28%; in assay [5], -6.35%; in assay [6] it was 10%. The Percent Effect in assay [7] was 24.2%; in assay [8] it was 4.9%; in assay [9], 11.8%; in assay [10], -1.62%.
As to `COCCc1noc(CN2CCCCC2Cn2cc(C)cn2)n1` (stereo not given), the Percent Effect in assay [1] was -0.511%; in assay [2], -2.56%; in assay [3] it was -0.235%; in assay [4] it was 3.85%; in assay [5] it was -1.23%; in assay [6], 3.84%. Besides, the Percent Effect is 12.7% in [7], -3.35% in assay [8], 6.02% in [9] and -1.31% in assay [10].
With `CC(NC(=O)N1CCN(CCc2ccccc2)CC1)c1nncn1C` (stereo not given), the Percent Effect in [1] was -5.57%; in assay [2], 5.33%; in [3], 0.0136%; in assay [4], 3.41%; in [5], 0.444%; in [6], 7.55%. The Percent Effect in assay [7] was 13.6%; in assay [8], 2.63%; in assay [9], -20.5%; in assay [10], -8.2%.
On to `Cc1ccc(OC2(C(=O)O)CCN(C(=O)c3nc(C)oc3C)CC2)cn1`, for which the Percent Effect is -6.7% in [1]; 0% in assay [2]; -0.0712% in assay [3]; 4.17% in [4]; 1.05% in [5]; -1.2% in assay [6]. Also, the Percent Effect was -9.04% in [7], 2.66% in assay [8], 4.88% in [9] and 1.11% in [10].
Regarding `Cc1cc(NCc2cc3n(n2)CCCN(S(C)(=O)=O)C3)ncn1`, the Percent Effect in assay [1] is -8.82%; in [2] it was 2.7%; in assay [3], 4.07%; in assay [4], 3.59%; in assay [5] it was 5.94%; in [6] it was 4.97%. The Percent Effect in [7] stood at 0.911%; in assay [8] it was 3.72%; in assay [9] it was 12.2%; in assay [10], 0.638%.
In the case of `CN1CC(=O)N(c2ccccc2)CC12CCN(CC1CC1)C2` (stereo not given), the Percent Effect in [1] is -2.12%; in assay [2], -1.3%; in assay [3] it was -3.04%; in [4] it was -6.13%; in assay [5] it was 1.22%; in assay [6], 10.5%. For the same molecule, the Percent Effect in assay [7] was -3.51%; in assay [8], -0.526%; in [9], 0%; in [10], -0.704%.
Turning to `CC(C)c1cc(C(=O)N(C)Cc2cccc3ncccc23)n(C)n1`, the Percent Effect was -3.2% in [1]; 12% in assay [2]; 13.8% in assay [3]; 0.986% in [4]; -1.77% in assay [5]; 13.1% in assay [6]. Also, the Percent Effect was 36.7% in assay [7], 3.17% in assay [8], 12.5% in assay [9] and -26% in assay [10].
